We go through 11 molecules from PubChem BioAssay (NCATS).

A short description of test [1]: Cellular Toxicity (caspase-3) Hek293 (AID 664).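 Further: cells exposed to compound for 16 h at 37 °C before readout.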 The settings on record: HEK293 caspase-3 activation, DMSO = 0%, 100 µM tamoxifen = 100%; at 92.2 µM (top of the series). The essentials: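 qHTS, HEK293 (human embryonic kidney), 16 h cpd exposure in complete medium. Caspase-3/7 activation = luminescence increase; normalized to DMSO/100 uM tamoxifen; Hill-fit AC50.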

Test [2] can be described thus: Cell Viability - LYMP1-002 - Assay at 16 hr (AID 948).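 Further: 0% = DMSO alone and full effect = 92 µM tetraoctylammonium bromide.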 The essentials:
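ATP luminescence (CellTiter-Glo) was measured after 16 hr compound exposure at 37 C of 2500 lymphoblastoid LYMP1-002 cells per well. Concentration-response curves were fitted with the Hill equation to give AC50.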

The nature of test [3]: MultiTox-Fluor Cytotoxicity Assay - LYMP1-002 - Live Cells (AID 955).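 Further: cells exposed to compound for 16 hours; on the % scale 0 is the no-effect control and ±100 the full control effect.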 The procedure, abridged: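 Cells were seeded at 2500 per well and incubated 5 hr. Compounds were then added for 16 hr at 37 C, followed by MultiTox-Fluor reagent for 60 min at room temperature and fluorescence reading of viable-cell protease signal.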
Test [4] in a line: Cell Viability - LYMP2-005 (AID 967). Further: potency means the concentration at half of the fitted maximal effect. The essentials: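 LYMP2-005 human lymphoblastoid cells (2500/well) were treated with compounds for 24 h at 37 C. Intracellular ATP was then measured by CellTiter-Glo luminescence after 30 min at room temperature. AC50 values came from Hill-equation fits of qHTS concentration-response data.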
Test [5] can be described thus: Cell Viability - LYMP2-013 (AID 970). Further: nearly all actives have a fitted effect of over 55% in size. Further: potency means the concentration at half of the fitted maximal effect. The essentials: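 Cytotoxicity is scored as a concentration-dependent drop in intracellular ATP in human lymphoblastoid cells after 24 hr compound exposure at 37 C. ATP is quantified by luciferase luminescence, and AC50 values come from Hill-equation modeling.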
Test [6] can be described thus: Cell Viability - LYMP2-006 (AID 978). Further: on the % scale 0 is the no-effect control and ±100 the full control effect; nearly all actives have a fitted effect of over 60% in size. The essentials:
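Potency values are Hill-fit AC50s for decreases in intracellular ATP (CellTiter-Glo luminescence). LYMP2-006 lymphoblastoid cells, 2500 per well, were exposed to compound in complete culture medium for 24 hr at 37 C.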

The nature of test [7]: Cell Viability - LYMP2-020 (AID 986). Further: nearly all actives have a fitted effect of over 55% in size. Further: potency means the concentration at half of the fitted maximal effect. The procedure, abridged: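 Seed 2500 cells per well and incubate 5 hr at 37 C. Add compounds at a concentration series and incubate 24 hr at 37 C. Add CellTiter-Glo, wait 30 min at RT, read luminescence, and fit a Hill curve for AC50.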
Test [8] is described as follows: Cell Viability - LYMP1-002 - Assay at 40 hr (AID 994).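 Further: 0% = DMSO only and full inhibition = 92 µM tetraoctylammonium bromide; nearly all actives have a fitted effect of over 60% in size.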 The procedure, abridged: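 Cells are plated at 2500 per well and rested 5 hr at 37 C. Compounds are added and incubated 40 hr at 37 C. CellTiter-Glo reagent is added for 30 min at room temperature before luminescence is read.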
Test [9] concerns the target Estrogen receptor (Homo sapiens) (UniProt P03372). Description: qHTS assay for small molecule antagonists of estrogen receptor alpha signaling (AID 588513; active means well fitted curve in the direction sought with a large enough effect in the signal ratio, with a control signal flat, not every such curve was filed as active; the % refers to the signal ratio; further: on the % scale 0 is the no-effect control and ±100 the full control effect). The procedure, abridged: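 Antagonist mode: inhibition of 0.5 nM 17-beta-estradiol-driven beta-lactamase reporter in HEK 293 ER-alpha-UAS-bla cells, 18 h at 37C, CCF4 readout after 2 h at RT. Normalised to estradiol and DMSO; titration fitted to Hill.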

For test [10] the target is unchanged. Description: qHTS assay for small molecule agonists of estrogen receptor alpha signaling (AID 588514; calls by dose curve;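 further: 0% = vehicle only and 100% = reference agonist; nearly all actives have a fitted effect of over 70% in size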). The procedure, abridged:
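Efficacy is expressed against 20 nM 17-beta-estradiol (100%) and DMSO basal (0%); EC50 from Hill equation. Assay: beta-lactamase reporter in ER-alpha-UAS-bla HEK 293 cells, 18 h compound incubation, CCF4 detection.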

In test [11] the target is Peroxisome proliferator-activated receptor gamma (Homo sapiens) (UniProt P37231). Description: qHTS assay for small molecule agonists of peroxisome proliferator-activated receptor gamma signaling (AID 588536; active means well fitted curve in the direction sought with a large enough effect in the signal ratio, with a control signal flat, not every such curve was filed as active; the % refers to the signal ratio;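 further: 0% = DMSO basal wells and 100% = rosiglitazone at 2 µM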). The essentials:
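Cells were plated and held 6–6.5 h at 37 C, then compounds were added as a titration series. After a further 16 h, CCF4 dye was loaded for 2 h at room temperature and emission at 460/530 nm recorded.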
Background: In qHTS, concentration-response curves come from the screen itself.

Test [12] shares this target. The test is described as follows: qHTS assay for small molecule antagonists of peroxisome proliferator-activated receptor gamma signaling (AID 588537; active means well fitted inhibition curve with a large enough effect in the signal ratio, with a control signal flat, not every such curve was filed as active; the % refers to the signal ratio;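 further: reporter cells co-stimulated with 50 nM rosiglitazone agonist during compound treatment; % of control where 0% means no effect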). The essentials: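 Antagonist-mode β-lactamase reporter screen run as a titration series. HEK293 PPARγ-UAS-bla cells are stimulated with rosiglitazone (50 nM final) for 16 h, then CCF4 is read at 460/530 nm. Data are scaled between DMSO and rosiglitazone and fitted to the Hill equation.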

The nature of test [13]: qHTS assay for cell viability of HEK293 cells (AID 743288). Further: on the % scale 0 is the no-effect control and ±100 the full control effect; nearly all actives have a fitted effect of over 50% in size. As to conditions: ATP luminescence (CellTiter-Glo), 18 h; max response: stronger effect = lower value. The essentials:
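Readout is luciferase-coupled ATP content (CellTiter-Glo luminescence, 30 min room temperature) as a measure of metabolically competent cells. Parental HEK293 cells were plated 5 h or more before compound addition, then treated 18 h at 37 C.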

The nature of test [14]: Cell Viability - LYMP2-007 (AID 979).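 Further: cells exposed to compound for 24 h before reading; nearly all actives have a fitted effect of over 60% in size.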 Further: potency means the concentration at half of the fitted maximal effect. The procedure, abridged: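 Cells are seeded at 2500 per well and rested 5 hr. Compounds are then added over a concentration series for 24 hr at 37 C. CellTiter-Glo is added for 30 min at room temperature before luminescence reading.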
Test [15] concerns the target Glucocorticoid receptor (Homo sapiens) (UniProt P04150). The test is described as follows: qHTS assay for small molecule antagonists of glucocorticoid receptor signaling (AID 588533; active means well fitted inhibition curve with a large enough effect in the signal ratio, with a control signal flat, not every such curve was filed as active; the % refers to the signal ratio;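 further: cells stimulated with 2 nM dexamethasone as agonist; on the % scale 0 is the no-effect control and ±100 the full control effect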). The essentials:
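Antagonist-mode qHTS: compound titrations added to GRE-bla HeLa cells, then dexamethasone 2 nM final; 18 h, 37 C. CCF4 FRET fluorescence normalized to dexamethasone and DMSO; IC50 from Hill fit.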

A short description of test [16]: Cell Viability - LYMP2-012 (AID 982).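 Further: cellular ATP by luciferase luminescence where a drop means cytotoxicity; cells exposed to compound for one day before reading; 0% = DMSO only and full loss = 92 µM tetraoctylammonium bromide; nearly all actives have a fitted effect of over 55% in size.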
Test [17] is described as follows: qHTS assay for small molecule antagonists of peroxisome proliferator-activated receptor delta signaling (AID 588535; active means well fitted inhibition curve with a large enough effect in the signal ratio, with a control signal flat, not every such curve was filed as active; the % refers to the signal ratio;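 on max response: cells co-treated with a PPAR-delta agonist as stimulator during compound exposure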). The settings on record: HEK293T PPARd-UAS-bla, beta-lactamase FRET ratio, 18 h; 460 nm channel. The procedure, abridged: (§1)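 Titrations were run on PPAR-delta-UAS-bla HEK293T cells in charcoal/dextran-stripped serum, incubated 18 h at 37 C. CCF4 fluorescence (460/530 nm) after 2 h RT; Hill equation yields IC50 and maximal response.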

Test [18] addresses Peroxisome proliferator-activated receptor delta (Homo sapiens) (UniProt Q03181). The test is described as above. The procedure, abridged: as §1
Test [19] is described as follows: qHTS assay to identify small molecules that stimulate interleukin-8 (IL-8) secretion (AID 651758; active means well fitted activation curve with a large enough effect in the signal ratio; the % refers to the signal ratio; further: potency means the concentration at half of the fitted maximal effect; on activation: 0% is about no effect). The essentials:
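Secreted IL-8 measured homogeneously by TR-FRET (two labelled anti-IL-8 antibodies, 1-3 h at room temperature) after a 16 h, 37 C compound treatment of THP-1 cells at 2000 cells/well.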

In test [20] the target is Mitogen-activated protein kinase 10 (Mus musculus) (UniProt Q61831). The test is described as follows: JNK3 AlphaScreen Assay (AID 530; active means well fitted curve in either direction with a large enough effect, not every such curve was filed as active;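 further: kinase came from lysate of stimulated human HepG2 cells; signal reports phosphorylation of biotinylated GST-cJun 1-79 at Ser73 with 10 µM ATP; on the % scale 0 is the no-effect control and ±100 the full control effect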). The procedure, abridged:
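qHTS titrations with 15 min compound pre-incubation before adding ATP (10 uM final). Read-out: AlphaScreen of Ser73-phosphorylated biotin-GST-cJun using HepG2 lysate JNK3 activated by IL-1β and TNFα.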
For orientation: Alpha assays give light when donor and acceptor beads are brought close together.

Values joined by “and” are separate entries in the source; they are usually repeats but may differ in a detail not shown here. Equal entries are not always repeated. Results filed as inconclusive are left out. Active and inactive are the calls of the source. Unless noted, the call rests on the fitted dose curve; in most records, active means well fitted curve in the direction sought with a large enough effect; inconclusive means small, poorly fitted or top-dose-only effect, or another doubt; inactive means no such curve, though single readings can be large; an effect the other way counts as inactive or inconclusive.

Peroxisome proliferator-activated receptor gamma (Homo sapiens), sequence (P37231 whole entry, looked up): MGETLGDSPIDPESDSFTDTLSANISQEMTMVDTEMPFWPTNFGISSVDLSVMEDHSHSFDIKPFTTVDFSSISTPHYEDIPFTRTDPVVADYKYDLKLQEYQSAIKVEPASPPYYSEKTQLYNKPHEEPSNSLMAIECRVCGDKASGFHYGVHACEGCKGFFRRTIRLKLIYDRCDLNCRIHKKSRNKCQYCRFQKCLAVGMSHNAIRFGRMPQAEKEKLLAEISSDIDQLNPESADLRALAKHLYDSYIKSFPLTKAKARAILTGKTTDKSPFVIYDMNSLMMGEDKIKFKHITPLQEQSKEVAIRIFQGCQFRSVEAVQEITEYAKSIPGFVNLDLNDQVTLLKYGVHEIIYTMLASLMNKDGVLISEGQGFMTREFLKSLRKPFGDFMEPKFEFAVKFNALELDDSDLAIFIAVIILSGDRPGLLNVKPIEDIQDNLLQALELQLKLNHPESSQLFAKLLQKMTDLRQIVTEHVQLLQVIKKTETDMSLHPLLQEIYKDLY
Peroxisome proliferator-activated receptor delta (Homo sapiens), sequence (Q03181 whole entry, looked up): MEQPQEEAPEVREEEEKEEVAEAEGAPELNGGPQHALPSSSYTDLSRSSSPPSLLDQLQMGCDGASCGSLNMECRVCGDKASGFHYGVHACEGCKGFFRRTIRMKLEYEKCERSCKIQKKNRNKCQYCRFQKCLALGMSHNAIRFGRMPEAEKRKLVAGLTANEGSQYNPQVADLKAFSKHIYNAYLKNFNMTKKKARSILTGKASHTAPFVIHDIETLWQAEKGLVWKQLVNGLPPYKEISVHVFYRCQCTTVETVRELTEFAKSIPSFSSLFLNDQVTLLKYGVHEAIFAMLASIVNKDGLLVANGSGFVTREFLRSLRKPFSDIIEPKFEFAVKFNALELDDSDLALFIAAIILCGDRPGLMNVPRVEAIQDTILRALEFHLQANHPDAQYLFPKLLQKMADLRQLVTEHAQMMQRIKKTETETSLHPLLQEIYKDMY
Estrogen receptor (Homo sapiens), sequence (P03372 whole entry, looked up): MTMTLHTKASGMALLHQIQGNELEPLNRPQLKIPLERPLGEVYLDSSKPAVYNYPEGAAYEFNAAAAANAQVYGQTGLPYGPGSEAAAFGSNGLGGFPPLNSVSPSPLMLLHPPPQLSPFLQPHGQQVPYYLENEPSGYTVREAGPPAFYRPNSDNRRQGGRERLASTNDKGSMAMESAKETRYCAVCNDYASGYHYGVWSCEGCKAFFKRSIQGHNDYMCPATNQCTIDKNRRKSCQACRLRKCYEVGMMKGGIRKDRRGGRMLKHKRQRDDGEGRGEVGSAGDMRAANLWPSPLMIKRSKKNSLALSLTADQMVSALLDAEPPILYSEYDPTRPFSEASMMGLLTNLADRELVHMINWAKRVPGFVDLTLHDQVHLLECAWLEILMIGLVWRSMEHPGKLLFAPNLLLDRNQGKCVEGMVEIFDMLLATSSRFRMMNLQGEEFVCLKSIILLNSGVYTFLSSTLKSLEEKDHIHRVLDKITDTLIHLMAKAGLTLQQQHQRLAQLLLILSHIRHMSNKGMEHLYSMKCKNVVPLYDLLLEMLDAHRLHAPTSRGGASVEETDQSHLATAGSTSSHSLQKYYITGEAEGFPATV
Glucocorticoid receptor (Homo sapiens), sequence (P04150 whole entry, looked up): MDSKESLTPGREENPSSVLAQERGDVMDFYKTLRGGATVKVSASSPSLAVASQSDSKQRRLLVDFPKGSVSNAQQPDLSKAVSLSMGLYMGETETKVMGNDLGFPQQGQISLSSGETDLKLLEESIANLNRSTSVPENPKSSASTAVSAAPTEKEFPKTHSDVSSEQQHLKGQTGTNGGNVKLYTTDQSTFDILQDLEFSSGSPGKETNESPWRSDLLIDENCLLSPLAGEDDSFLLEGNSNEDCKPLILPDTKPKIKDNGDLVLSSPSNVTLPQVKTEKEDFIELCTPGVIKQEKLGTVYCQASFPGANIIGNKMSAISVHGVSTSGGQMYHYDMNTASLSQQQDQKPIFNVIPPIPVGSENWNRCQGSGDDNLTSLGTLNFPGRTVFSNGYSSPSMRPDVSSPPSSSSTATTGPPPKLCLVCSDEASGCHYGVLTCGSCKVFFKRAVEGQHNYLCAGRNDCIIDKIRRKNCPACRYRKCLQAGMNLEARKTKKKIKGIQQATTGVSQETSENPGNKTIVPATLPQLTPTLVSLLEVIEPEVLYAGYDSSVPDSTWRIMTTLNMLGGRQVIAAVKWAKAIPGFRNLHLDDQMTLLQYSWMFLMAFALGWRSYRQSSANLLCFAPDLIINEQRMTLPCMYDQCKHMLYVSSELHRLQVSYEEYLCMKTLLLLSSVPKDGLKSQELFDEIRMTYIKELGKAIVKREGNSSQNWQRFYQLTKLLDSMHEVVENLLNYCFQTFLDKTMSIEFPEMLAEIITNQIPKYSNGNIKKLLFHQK

For the molecule `Cc1ccc(C(=O)O)cc1[N+](=O)[O-]`, the caspase-3 activation in test [1] was -1.69% (inactive). Also, the Potency entry in test [2], in test [4], in [5], in test [6], in test [7] and in [8] was “inactive” in each case. Further, the Potency entry in [10] and in [12] was “inactive” in each case. For the same molecule, the call in test [3], in test [9] and in test [11] was inactive. The max response in test [13] is 1.99% (inactive).

Regarding `Brc1ccc(-c2ccccc2)cc1`, the Potency result in [14], in test [8] and in [15] was “inactive” throughout.

As to `Nc1ccc(N=Nc2ccccc2)c(N)c1`, the Potency entry in [4], in test [14], in test [16], in test [7], in test [10] and in [15] was “inactive” throughout. For the same molecule, in [12], the Potency result is “inactive”. Also, the result in test [9] and in test [11] was inactive. In addition, the max response in test [13] was -22.9% (inactive).

With `C=CC1CO1` (stereo not drawn), in test [1], the caspase-3 activation is -0.428% (inactive). Moreover, the call in [3] and in test [11] was inactive. For the same molecule, the Potency result in test [4], in test [5], in test [14], in test [16], in test [8] and in test [15] was “inactive” throughout. In addition, the Potency entry in test [12] is “inactive”. Further, the max response in test [13] was -1.41% (inactive).

As to `CCCCCCCCC1CO1` (stereo not drawn), in [1], the caspase-3 activation is 0.315% (inactive). The Potency result in test [2], in test [4], in test [5], in test [6], in test [14] and in test [16] was “inactive” each time. Further, the Potency result in test [15] and in [12] was “inactive” in each case. In addition, the molecule was called inactive in test [3], in test [18] and in [11]. In addition, the max response in test [17] is -10.9%.

In the case of `Cc1ccc(S(N)(=O)=O)cc1`, the Potency result in test [4], in test [14], in test [16], in test [8], in [15] and in test [12] was “inactive” throughout. The Potency entry in test [19] is “inactive”. Further, the max response in test [17] was 10.9% and 2.08%; in test [13], -5.31% (inactive) and -1.83% (inactive). Moreover, in [18], the molecule was classed as inactive.

As to `NC(=O)c1ccc([N+](=O)[O-])cc1`, the caspase-3 activation in test [1] was 0.417% (inactive). Also, the Potency entry in test [2], in test [4], in test [8] and in test [15] was “inactive” throughout. In [17], the max response is 16.9%. Further, the result in [18] and in test [11] was inactive.

In the case of `Nc1cnn([C@@H]2O[C@H](CO)[C@@H](O)[C@H]2O)c(=O)n1`, the Potency result in test [20], in [2], in test [4], in test [14], in [16] and in [7] was “inactive” in each case. Besides, the Potency entry in test [10] and in test [15] was “inactive” in each case. In addition, the result in [3] and in [9] was inactive. Moreover, the Potency in [19] is 75 µM (active).

`C/C=C/C=C/C=O`: the Potency result in [20], in test [2], in test [8], in test [10] and in test [12] was “inactive” each time. Also, the caspase-3 activation in [1] was 29% (inactive). Moreover, the result in test [3], in test [9] and in test [18] was inactive. Moreover, the Potency was 39.8 µM (active) in [4], 39.8 µM (active) in test [5], 39.8 µM (active) in test [14] and 31.6 µM (active) in test [7]. Also, in [17], the max response came to 13.6%.

On to `O=C(O)/C=C/c1ccc(/C=C/C(=O)O)cc1`, for which, in test [1], the caspase-3 activation is -11.2% (inactive). Besides, the Potency entry in [2], in test [4], in test [7] and in [15] was “inactive” throughout. For the same molecule, the molecule was called inactive in test [3], in test [18] and in test [11]. The results for the max response in [17] and in test [13] were -11.1% and -14.7% (inactive), respectively.

As for `CCCCCCc1ccc(-c2ccc(C#N)cc2)cc1`, the Potency entry in [2], in test [4], in test [6], in test [14], in test [16] and in test [7] was “inactive” each time. The Potency entry in test [8] and in [19] was “inactive” each time. The max response in test [17] was 11%. For the same molecule, in [18], the result was inactive.
